# The whole screen tested about 2,300 compounds, of which about 550 (24%) were called active. The list is a sample of the results. Potency and affinity values are given separately. Unmarked numbers belong to inactive results. How the calls were made is not given here.
# Assay: Vero E6 cell cytotoxicity, dose response, cytotoxicity control for non-replicating M. tuberculosis project, secondary assay (AID 492998);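 further: 100% = vehicle-treated cells and 0% = background wells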
# Settings: series mostly up to 20 µM; viability: at the top concentration
row,SMILES,viability
1,O=C(CC1CCCC1)OCn1nnc2ccccc2c1=O,102%
2,COc1ccc(-n2c3c(cc(C(=O)NNc4ccccc4)c2=O)C(=O)CC(C)(C)C3)cc1,102%
3,CCOC(=O)C1(O)CC(C)=NN1C(=O)c1cccc(Br)c1 (stereo not given),104%
4,CCOC(=O)c1c(C)nc2c3ccccc3ccn12,106%
5,CCOC(=O)Cc1ccc(NCc2ccc(Cl)cc2)cc1,93.4%
6,CCOC(=O)Cc1cc(=O)n2[nH]cc(-c3ccc(Cl)cc3)c2n1,94.1%
7,CCOc1ccc(NC(=O)CCc2ccc(C)o2)cc1,111%
8,CC(C)(C)NC(=O)C(=O)NNC(=O)COc1ccc(Br)cc1,95.2%
9,O=C(COC(=O)c1cccc(C(F)(F)F)c1)NCc1ccccc1,98.9%
10,CCOC(=O)COc1ccc2c(c1)c(C(=O)OCC)c(C)n2CC,95.5%
11,CCCCN1CCC(O)(c2ccccc2)C(C(=O)c2ccccc2)C1 (stereo not given),79.3%
12,CCOc1c(OC(C)=O)ccc(/C=C2\N=C(SCC)SC2=O)c1[N+](=O)[O-],101%
13,O=Cc1ccc(OC2OCCOC2Oc2ccc(C=O)cc2)cc1 (stereo not given),108%
14,Cc1cc2nc(CSc3ccc(Cl)cc3)cc(=O)n2[nH]1,99%
15,COc1cccc2cc(-c3nc4ccccc4o3)c(=O)oc12,92.9%
16,CS(=O)(=O)Cc1nc2ccccc2oc1=O,79.7%
17,O=C(CCN1CCN(C/C=C/c2ccccc2)CC1)Nc1ccc(Cl)cc1,87.6%
18,Cc1ccc(-c2nnc(COC(=O)c3cccs3)o2)cc1,102%
19,CCOC(=O)C(=NCCOC)NNc1cc(Cl)ccc1Cl,106%
20,OC(COc1ccc2ccccc2c1Br)Cn1ccnc1 (stereo not given),89.5%
21,Cc1cccc(OCC(O)Cn2c(=N)n(Cc3ccccc3)c3ccccc32)c1 (stereo not given),75%
22,O=C(COc1ccccc1)NCCSCc1ccc(Cl)cc1,97.8%
23,OC(COc1ccccc1Cl)CN1CCN(CC(O)COc2ccccc2Cl)CC1 (stereo not given),85.3%
24,CC(=O)n1cc(/C=C2/N=C(c3ccccc3)OC2=O)c2ccccc21,98.1%
25,COc1cc(C(=O)ON=C2C=C(C)C(=O)C(C)=C2)cc(OC)c1OC,86.3%

row,SMILES,viability
1,CCOCC(=O)Nc1ccc(C)c(Cl)c1,106%
2,Cc1cc(NC(=O)COC(=O)COc2ccc(C(=O)c3ccccc3)cc2)no1,95.8%
3,O=C(O)c1ccc(NCc2ccc(Br)cc2)cc1,105%
4,CC(=O)Nc1ccc(NC(=O)[C@@H]2CCCC[C@@H]2C(=O)O)cc1,100%
5,O=C(COc1ccc2ccccc2c1)N1CCCC1,89%
6,Nc1c(Cl)cc(Cl)cc1C(=O)OCC(=O)N1CCCC1,78.2%
7,CCOC(=O)c1ccc(-c2ccc(C(=O)Nc3cccnc3)o2)cc1,88.4%
8,CCC(C)NCCOc1ccc(C(C)(C)c2ccccc2)cc1 (stereo not given),79.9%
9,CCOC(=O)C1CCCN(Cc2ccc(OCc3ccccc3)cc2)C1 (stereo not given),96.5%
10,CN=C1S/C(=C\c2ccc(OCC(=O)OC)c(OC)c2)C(=O)N1C,82%
11,CC(C)CSc1nnc2c3ccccc3n(C)c2n1,85.3%
12,CC(C)[C@@H]1CC[C@@H](C)C[C@H]1OC(=O)C[n+]1cc(-c2ccc(Cl)cc2)n2c1CCCCC2,100%
13,COc1ccc(NC(=O)c2cc3ccccc3o2)cc1,90.1%
14,CCCn1nnnc1NCc1ccc(C(C)C)cc1,97.6%
15,CCc1nonc1NC(=O)COc1ccc(Cl)c(C)c1,101%
16,O=C1/C(=C/c2ccccn2)COc2ccccc21,78.1%
17,Cn1nnc(NC(=O)COc2ccc(C3CCCCC3)cc2)n1,110%
18,O=C(NCc1ccc(F)cc1)c1cnccn1,98.9%
19,O=C(Oc1ccccc1)c1ccc(COC(=O)c2cnccn2)cc1,94.8%
20,COc1c[nH]n(C2CCCCC2)c(=O)c1=O,93.4%
21,CCCN(Cc1nnc(-c2ccccc2Cl)o1)C(=O)c1cc([N+](=O)[O-])cc([N+](=O)[O-])c1,82.5%
22,Cc1ccc(NC(=O)COc2ccc3c(c2)CCC3)nc1,108%
23,COc1ccc(CNC(=O)c2cc3cccc(O)c3oc2=N)cc1,92.5%
24,CCc1ccc(N2NC(=O)/C(=C/C=C/c3ccco3)C2=O)cc1,95.8%
25,O=C(COc1cccc2ccccc12)Nc1nc2ccccc2[nH]1,87.5%

row,SMILES,viability
1,CC1Cc2cc(/C=C3/SC(=S)NC3=O)ccc2O1 (stereo not given),84.9%
2,c1ccc(-c2nc(NCCCn3ccnc3)c3ccccc3n2)cc1,82.4%
3,Cc1cccc2cc(C#N)c(NCCCn3ccnc3)nc12,86.1%
4,O=C(COC(=O)CCc1c[nH]c2ccccc12)Nc1cc([N+](=O)[O-])ccc1Cl,79%
5,Cc1nnc(N/N=C/c2cccc(OCc3ccc(Cl)c(Cl)c3)c2)n1N,83.2%
6,CCCCCCC1CC(C)(C(=O)CNc2nncs2)OC1=O (stereo not given),99.8%
7,CCCn1nnc(NC(=O)COc2ccc(CC)cc2)n1,100%
8,Cc1nc(C(=O)Nc2ccccc2)sc1C(=O)Nc1ccccc1,90.4%
9,CNC(=O)c1[nH]cnc1C(=O)Nc1ccc(Cl)cc1,103%
10,Nc1nnc(Sc2ncccc2[N+](=O)[O-])s1,112%
11,CC(C)OC(=O)C(C)Oc1ccc(C(=O)NCCc2ccccc2)cc1 (stereo not given),96.7%
12,CC(=O)c1cc2c(ccc3ccccc32)oc1=O,107%
13,Cn1cccc1/C=C1/C(=O)NC(=S)N(Cc2ccc(F)cc2)C1=O,78.3%
14,Cc1ccc(/C=C2/C(=O)NC(=O)N(CCc3ccc(F)cc3)C2=O)s1,94.2%
15,O=C1CC(N2CCSCC2)C(=O)N1CCc1ccccc1 (stereo not given),108%
16,CCCCSc1nnc(-c2cc(Br)ccc2N)c(=O)[nH]1,98.3%
17,O=C(NCCc1cccc(Cl)c1)c1cc2ccccc2oc1=O,109%
18,Cc1ccc(-c2ccc(/C=N/NC(=O)CN3CCCC3)o2)cc1Cl,91.8%
19,O=C(N/N=C/c1ccccn1)c1cc([N+](=O)[O-])cc([N+](=O)[O-])c1,107%
20,COc1ccccc1OCCNC(=O)c1cc([N+](=O)[O-])cc([N+](=O)[O-])c1,101%
21,COC(=O)C1=C(C)N(CC2CC2)C(=NCc2cccc(Cl)c2)N[C@H]1c1ccccc1,87.9%
22,O=C(COc1ccc(Br)cc1)N/N=C1/SCC(=O)N1Cc1ccccc1,73.1%
23,CC(=O)c1c(O)cc(=O)n(-c2ccccc2)c1-c1ccc(C)cc1,93%
24,CN(C)CCC(=O)N1c2ccccc2Sc2ccc(Cl)cc21,99.6%
25,CCOC(=O)c1ccc(NC(=O)NS(=O)(=O)c2ccc(C)cc2)cc1,99.6%
